According to PubChem BioAssay (Tox21):
Results filed as inconclusive are left out. Activity calls are given as the source filed them. Unless noted, calls come from the whole dose curve.

Assays:
[1] = Nuclear factor erythroid 2-related factor 2/antioxidant responsive element (Nrf2/ARE) small molecule agonists: qHTS cell viability counter screen in human keratinocytes (AID 1919968; active = well fitted curve in the direction sought with a large enough effect in the repeat runs; an effect the other way counts as inactive or inconclusive; note: nearly all actives have a fitted effect of over 55% in size; note: potency is the fitted concentration of half-maximal effect)
Summary of the method: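 Fluorescence read-out from CellTiter-Fluor after 1 h at 37 C. Wells held HaCaT-derived ARE-luciferase reporter cells (1,500/well) treated 23 h with DMSO-dissolved compounds. Run in the same wells as the luciferase agonist read.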

[2] = Nuclear factor erythroid 2-related factor 2/antioxidant responsive element (Nrf2/ARE) small molecule agonists: luciferase reporter gene qHTS assay in human keratinocytes (AID 1919969); note: nearly all actives have a fitted effect of over 35% in size; note: potency is the fitted concentration of half-maximal effect
[3] = molecular target: Gonadotropin-releasing hormone receptor (Homo sapiens) (UniProt P30968); assay: Human gonadotropin-releasing hormone receptor (GnRHR) small molecule agonists, calcium flux assay in GnRHR-HEK293 cells (AID 1920063); note: nearly all actives have a fitted effect of over 35% in size
Summary of the method: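 Calcium-dye fluorescence, Ex/Em=480/540, recorded every 1 sec over 3 min after compound addition to GnRHR-HEK293 cells. Cells had been seeded 18 hours earlier and dye-loaded for 1 hour at 37 C. Fifteen concentrations, triplicates.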

[4] = molecular target: KiSS-1 receptor (Homo sapiens) (UniProt Q969F8); assay: Human kisspeptin (KISS1R) small molecule agonists, calcium flux assay in KISS1R-HEK293 cells (AID 1920064; active = well fitted curve in the direction sought with a large enough effect in the repeat runs; an effect the other way counts as inactive or inconclusive)
Summary of the method: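 Calcium flux read-out: kinetic fluorescence at Ex/Em=480/540, 1 s intervals over 3 min, after pin-tool compound addition to dye-loaded KISS1R-HEK293 cells. Fifteen concentrations, triplicates.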

[5] = G protein-coupled receptor (GPCR) small molecule agonists, calcium flux assay: HEK293 wild type cell line counter screen (AID 1920065)
Summary of the method: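 Agonist mode; 18 h seeding at 37 C, 1 h dye load at 37 C; compounds pinned from DMSO, ATP as positive control; kinetic fluorescence 480/540 nm, 3 min, 1 s reads; 15 concentrations, triplicate.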

[6] = p53 small molecule agonists, cell-based qHTS assay with human liver microsomes (AID 1963577);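 note: p53 response element beta-lactamase reporter cells with liver microsomes plus NADPH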
Summary of the method: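 p53RE-bla cells; 5 h settle, 37 C/5% CO2; cpd + HLM 0.5 mg/mL + NADPH 0.5 mg/mL (final); 16 h 37 C; LiveBLAzer 2 h RT dark; fluorescence readout.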

[7] = p53 small molecule agonists, cell-based qHTS assay with rat liver microsomes (AID 1963578)
Summary of the method: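 Rat liver microsome activation: microsomes 0.5 mg/mL, NADPH 0.5 mg/mL final; p53RE-bla cells, 16 h 37 C; LiveBLAzer readout, 2 h RT dark.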

[8] = p53 small molecule agonists, cell-based qHTS assay with human liver microsomes: qHTS cell viability counter screen (AID 1963579); note: nearly all actives have a fitted effect of over 45% in size
Summary of the method: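 Luminescent CellTiter-Glo read-out, 30 min at room temperature, gauged cytotoxicity in p53RE-bla cells exposed 16 h at 37 C to DMSO-dissolved compounds with metabolic activation by human liver microsomes and NADPH, each 0.5 mg/mL final.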

[9] = p53 small molecule agonists, cell-based qHTS assay with rat liver microsomes: qHTS cell viability counter screen (AID 1963580); note: nearly all actives have a fitted effect of over 45% in size
Summary of the method: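 Counter screen for cytotoxicity under metabolic activation: rat liver microsomes and NADPH, 0.5 mg/mL final each, added with compounds to p53RE-bla HCT-116 cells; 16 h at 37 C, then ATP luminescence read.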

[10] = p53 small molecule agonists, cell-based qHTS assay: qHTS cell viability counter screen (AID 1963581); note: nearly all actives have a fitted effect of over 45% in size
Summary of the method: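 Cytotoxicity read-out: ATP-based luminescence (CellTiter-Glo, 30 min RT) measured in the same wells as the p53 reporter assay, HCT-116 p53RE-bla cells, 16 h compound exposure at 37 C.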

[11] = p53 small molecule agonists, cell-based qHTS assay (AID 1963582; active = well fitted activation curve with a large enough effect in the signal ratio in the repeat runs, not every such curve was filed as active; the % refers to the signal ratio)
Summary of the method: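 Fluorescence intensity read-out of a beta-lactamase reporter under a p53 response element. Cells were exposed to DMSO-dissolved compounds for 16 h at 37 C, then developed with FRET substrate for 2 h at RT.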

[12] = molecular target: 5-hydroxytryptamine receptor 2A (Homo sapiens) (UniProt P28223); assay: 5-hydroxytryptamine receptor 2A (HTR2A) small molecule agonists, cell-based qHTS assay (AID 1963587); note: nearly all actives have a fitted effect of over 30% in size; note: potency is the fitted concentration of half-maximal effect
Summary of the method: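 HTR2A-CHO cells, plated 18 h at 37 C/5% CO2, dye-loaded 1 h at 37 C; compounds in DMSO added by pin tool (agonist mode). Intracellular calcium flux read as kinetic fluorescence on FDSS over 2 min at 1 s intervals.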

[13] = molecular target: Muscarinic acetylcholine receptor M1 (Homo sapiens) (UniProt P11229); assay: Cholinergic receptor muscarinic 1 (CHRM1) small molecule antagonists, cell-based qHTS assay (AID 1963588); note: nearly all actives have a fitted effect of over 40% in size
Summary of the method: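 Compounds were tested at 15 concentrations in three independent runs. Dye-loaded CHRM1-CHO cells were exposed 5 min at room temperature before stimulation by acetylcholine added at 50nM. Intracellular calcium was read kinetically on FDSS for 3 min.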

[14] = cAMP Responsive Elements (CRE) small molecule antagonists, cell-based qHTS assay (AID 1963591; active = well fitted inhibition curve with a large enough effect in the signal ratio in the repeat runs, not every such curve was filed as active; the % refers to the signal ratio)
Summary of the method: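 HEK293T CRE-bla; 18 h preincubation; compound pin-transfer; NKH477 0.25 uM final, 3 h, 37 C; LiveBLAzer FRET substrate 2 h RT.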

[15] = molecular target: Beta-2 adrenergic receptor (Homo sapiens) (UniProt P07550); assay: Adrenergic beta2 receptor (ADRB2) small molecule antagonists, cell-based qHTS assay (AID 1963592); note: series mostly up to about 92 µM; nearly all actives have a fitted effect of over 50% in size
Summary of the method: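 Assay format: CHO-ADRB2 cells, 18-20hr seeding at 37C/5% CO2, then compound plus 1nM isoproterenol agonist mix for 0.5hr RT. Homogeneous time-resolved fluorescence cAMP detection after 1hr, expressed as 665/615 nm ratio.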

[16] = molecular target: Beta-2 adrenergic receptor (Homo sapiens) (UniProt P07550); assay: Adrenergic beta2 receptor (ADRB2) small molecule agonists, cell-based qHTS assay (AID 1963593);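 note: CHO cells stably overexpressing human ADRB2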
Summary of the method: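 CHO cells stably over-expressing ADRB2 were plated overnight at 37C, then dosed with compounds plus a stimulation mix containing 100uM IBMX and 25uM Ro-20-1724 for 0.5hr at room temperature. cAMP was measured by HTRF competition, 1hr.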

[17] = molecular target: Muscarinic acetylcholine receptor M1 (Homo sapiens) (UniProt P11229); assay: Cholinergic receptor muscarinic 1 (CHRM1) small molecule agonists, cell-based qHTS assay (AID 1963589); note: nearly all actives have a fitted effect of over 35% in size
Summary of the method: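 Calcium flux read-out: kinetic fluorescence at 1 sec intervals after pin-tool compound addition to dye-loaded CHRM1-CHO cells (human M1). Agonist mode; 15 concentrations tested in triplicate independent runs.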

[18] = cAMP Responsive Elements (CRE) small molecule agonists, cell-based qHTS assay (AID 1963590)
Summary of the method: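 Beta-lactamase reporter readout: LiveBLAzer B/G FRET substrate, 2 h at room temperature, added after 3 h compound treatment of CRE-bla HEK 293T cells at 37 C/5% CO2.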

[19] = molecular target: D(2) dopamine receptor (Homo sapiens) (UniProt P14416); assay: Dopamine D2 receptor (DRD2) small molecule agonists, cell-based qHTS assay (AID 1963594); note: nearly all actives have a fitted effect of over 35% in size; note: potency is the fitted concentration of half-maximal effect
Summary of the method: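 HEK293 cells stably expressing DRD2 were cultured 24 h at 37 C, then given Ro20-1724 (0.1 mM final) and compounds for 10 min at room temperature. NKH477 (200nM) was then added for 30 min. cAMP was read by HTRF.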

[20] = molecular target: D(2) dopamine receptor (Homo sapiens) (UniProt P14416); assay: Dopamine D2 receptor (DRD2) small molecule antagonists, cell-based qHTS assay (AID 1963595; active = well fitted inhibition curve with a large enough effect in the signal ratio in the repeat runs, with a control signal flat; the % refers to the signal ratio; note: potency is the fitted concentration of half-maximal effect)
Summary of the method: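 Antagonist mode in DRD2-HEK293 cells: after compound addition with 0.1 mM Ro20-1724, cells received quinpirole (12 nM) and NKH477 (200 nM) for 30 min at room temperature; HTRF cAMP read after 1 h detection.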

Measured: Potency

Sequence of Muscarinic acetylcholine receptor M1 (Homo sapiens) (P11229 whole entry, looked up): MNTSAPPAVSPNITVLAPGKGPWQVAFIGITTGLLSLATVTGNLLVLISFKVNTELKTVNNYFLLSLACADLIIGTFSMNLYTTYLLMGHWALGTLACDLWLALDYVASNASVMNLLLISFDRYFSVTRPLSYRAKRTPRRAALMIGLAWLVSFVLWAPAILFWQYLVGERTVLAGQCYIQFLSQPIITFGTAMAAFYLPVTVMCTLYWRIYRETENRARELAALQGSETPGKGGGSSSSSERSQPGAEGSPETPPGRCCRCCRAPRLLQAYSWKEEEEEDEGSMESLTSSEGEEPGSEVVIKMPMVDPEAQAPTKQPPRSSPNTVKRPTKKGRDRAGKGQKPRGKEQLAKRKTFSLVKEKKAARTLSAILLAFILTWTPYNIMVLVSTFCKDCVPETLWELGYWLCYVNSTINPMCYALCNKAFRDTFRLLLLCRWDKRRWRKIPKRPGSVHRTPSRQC
Sequence of Gonadotropin-releasing hormone receptor (Homo sapiens) (P30968 whole entry, looked up): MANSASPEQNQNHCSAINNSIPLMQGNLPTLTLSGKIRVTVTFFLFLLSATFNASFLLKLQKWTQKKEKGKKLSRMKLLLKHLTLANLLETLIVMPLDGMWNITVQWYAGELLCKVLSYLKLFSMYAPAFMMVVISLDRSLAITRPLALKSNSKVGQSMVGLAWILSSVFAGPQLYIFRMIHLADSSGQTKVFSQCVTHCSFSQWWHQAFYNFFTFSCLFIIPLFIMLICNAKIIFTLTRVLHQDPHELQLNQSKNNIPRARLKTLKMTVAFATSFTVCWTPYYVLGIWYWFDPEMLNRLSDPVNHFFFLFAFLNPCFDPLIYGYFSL
Sequence of Beta-2 adrenergic receptor (Homo sapiens) (P07550 whole entry, looked up): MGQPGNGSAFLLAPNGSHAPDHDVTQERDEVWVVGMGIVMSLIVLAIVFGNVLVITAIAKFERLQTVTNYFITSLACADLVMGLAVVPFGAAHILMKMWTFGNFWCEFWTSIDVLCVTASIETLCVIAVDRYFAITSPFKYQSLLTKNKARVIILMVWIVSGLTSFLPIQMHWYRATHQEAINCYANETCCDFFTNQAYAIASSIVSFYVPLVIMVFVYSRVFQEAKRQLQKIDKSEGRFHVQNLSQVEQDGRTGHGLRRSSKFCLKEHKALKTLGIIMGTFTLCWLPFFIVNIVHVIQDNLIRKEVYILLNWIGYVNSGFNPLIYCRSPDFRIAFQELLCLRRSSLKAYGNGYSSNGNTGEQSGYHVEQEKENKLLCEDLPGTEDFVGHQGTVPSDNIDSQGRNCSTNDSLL
Sequence of D(2) dopamine receptor (Homo sapiens) (P14416 whole entry, looked up): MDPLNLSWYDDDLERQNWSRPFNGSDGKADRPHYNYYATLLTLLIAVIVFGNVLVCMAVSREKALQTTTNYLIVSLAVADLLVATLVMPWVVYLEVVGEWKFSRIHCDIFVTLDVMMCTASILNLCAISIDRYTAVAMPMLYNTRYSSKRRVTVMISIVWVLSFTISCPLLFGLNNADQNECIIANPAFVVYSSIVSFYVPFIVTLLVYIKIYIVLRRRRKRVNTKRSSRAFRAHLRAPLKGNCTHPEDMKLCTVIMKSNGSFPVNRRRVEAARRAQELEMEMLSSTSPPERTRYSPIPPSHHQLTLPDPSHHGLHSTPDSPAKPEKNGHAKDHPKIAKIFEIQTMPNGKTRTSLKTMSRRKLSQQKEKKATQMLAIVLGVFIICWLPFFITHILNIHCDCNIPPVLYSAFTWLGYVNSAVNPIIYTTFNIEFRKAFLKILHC
Sequence of KiSS-1 receptor (Homo sapiens) (Q969F8 whole entry, looked up): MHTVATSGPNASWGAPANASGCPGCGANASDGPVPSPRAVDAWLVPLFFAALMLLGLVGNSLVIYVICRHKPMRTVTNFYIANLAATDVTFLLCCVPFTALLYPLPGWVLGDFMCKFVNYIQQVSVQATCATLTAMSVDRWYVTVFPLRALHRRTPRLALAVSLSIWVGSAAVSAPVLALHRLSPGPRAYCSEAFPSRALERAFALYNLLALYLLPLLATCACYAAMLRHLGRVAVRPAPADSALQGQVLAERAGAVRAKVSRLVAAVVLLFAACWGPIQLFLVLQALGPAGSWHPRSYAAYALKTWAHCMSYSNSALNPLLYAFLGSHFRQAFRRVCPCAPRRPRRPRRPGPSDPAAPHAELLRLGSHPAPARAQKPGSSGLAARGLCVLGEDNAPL
Sequence of 5-hydroxytryptamine receptor 2A (Homo sapiens) (P28223 whole entry, looked up): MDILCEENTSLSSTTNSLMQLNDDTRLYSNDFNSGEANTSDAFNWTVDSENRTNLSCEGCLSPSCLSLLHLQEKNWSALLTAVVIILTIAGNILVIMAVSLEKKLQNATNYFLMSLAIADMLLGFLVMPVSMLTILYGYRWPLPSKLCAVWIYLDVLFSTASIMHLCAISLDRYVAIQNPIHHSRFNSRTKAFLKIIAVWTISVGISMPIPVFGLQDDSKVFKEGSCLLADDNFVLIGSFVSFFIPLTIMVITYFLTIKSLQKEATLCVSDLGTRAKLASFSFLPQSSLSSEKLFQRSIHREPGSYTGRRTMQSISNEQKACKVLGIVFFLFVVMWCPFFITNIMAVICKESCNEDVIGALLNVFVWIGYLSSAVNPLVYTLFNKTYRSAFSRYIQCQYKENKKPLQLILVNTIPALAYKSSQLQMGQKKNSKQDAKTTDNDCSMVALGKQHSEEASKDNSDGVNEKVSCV

COc1cc(NS(=O)(=O)c2ccc(N)cc2)ncn1
not listed: [17] | [18] | [19] | [20]
inactive: all other assays above

O=C(O)CCN(C1(C(=O)NO)CCCC1)S(=O)(=O)c1ccc(Oc2ccc(F)cc2)cc1
not listed: [14] | [15] | [16]
inactive: all other assays above

CC1(C)CCC(C)(C)c2cc(NC(=O)c3ccc(C(=O)O)cc3)ccc21
active: [19] 1.06 µM
not listed: [14] | [16] | [18]
inactive: all other assays above

CCOC(=O)Cn1cccc1-c1nc(-c2ccc(OC)cc2)c(-c2ccc(OC)cc2)s1
not listed: [16] | [17]
inactive: all other assays above

CCCCCCCCCCCCCCCCCCO
not listed: [18]
inactive: all other assays above

CC(C)(C)C(=O)Oc1ccc(S(=O)(=O)Nc2ccccc2C(=O)NCC(=O)O)cc1
not listed: [14]
inactive: all other assays above

C=C(C)C(=O)OCC[N+](C)(C)C
active: [2] 60.9 µM
not listed: [13]
inactive: all other assays above

Cc1cc(C)c(C=O)c(C)c1
not listed: [16] | [17]
inactive: all other assays above

O=C1[C@H]2CCCC[C@H]2C(=O)N1CCCCN1CCN(c2nsc3ccccc23)CC1
active: [20] 0.0027 µM
not listed: [13] | [14] | [16] | [18]
inactive: all other assays above

CCCCCCCCOCCCN
active: [1] 68.6 µM | [12] 24.5 µM
not listed: [16] | [17] | [18] | [20]
inactive: all other assays above

O=C1c2ccccc2C(=O)c2cc(O)ccc21
not listed: [18]
inactive: all other assays above

COCCc1ccccn1
not listed: [14]
inactive: all other assays above

CCCCCCCCC1CO1 (stereo unspecified)
not listed: [14] | [16]
inactive: all other assays above
